Data published in PubChem BioAssay (NCATS).
Inconclusive results are not listed. Active and inactive are the calls of the source. Unless noted, calls come from the whole dose curve; as a rule, active = well fitted curve in the direction sought with a large enough effect; inconclusive = small, poorly fitted or top-dose-only effect, or another doubt; inactive = no such curve, though single readings can be large; an effect the other way counts as inactive or inconclusive.

Legend:
[1] = AP1 Signaling Pathway (AID 357; active = well fitted curve in either direction with a large enough effect, not every such curve was filed as active;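 note: ME-180 reporter cells stimulated with EGF at its EC50 level; % is set by controls: 0 for no effect and ±100 for the full control effect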); details: ME-180 AP-1-bla reporter, EGF-induced, beta-lactamase ratio, 5 h; at 7.69 µM (top of the series) unless noted
Method in brief: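 Beta-lactamase reporter under AP-1 response element, ME-180 background. Stimulus: EC50 EGF. Compound exposure 5 h, 37 °C. Detection: CCF4, 2.5 h RT, 460/530 nm. Values: AC50 from titration.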

[2] = target: Cytochrome P450 1A2 (Homo sapiens) (UniProt P05177); test: p450-cyp1a2 (AID 410; calls by dose curve; note: potency is the fitted concentration of half-maximal effect;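 for activity change, negative = inhibition: -100% = full effect of reference inhibitor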); details: recombinant CYP1A2, luciferin-ME demethylation, luminescence; series mostly up to 57 µM
Cytochrome P450 1A2 (Homo sapiens), sequence (P05177 whole entry, looked up): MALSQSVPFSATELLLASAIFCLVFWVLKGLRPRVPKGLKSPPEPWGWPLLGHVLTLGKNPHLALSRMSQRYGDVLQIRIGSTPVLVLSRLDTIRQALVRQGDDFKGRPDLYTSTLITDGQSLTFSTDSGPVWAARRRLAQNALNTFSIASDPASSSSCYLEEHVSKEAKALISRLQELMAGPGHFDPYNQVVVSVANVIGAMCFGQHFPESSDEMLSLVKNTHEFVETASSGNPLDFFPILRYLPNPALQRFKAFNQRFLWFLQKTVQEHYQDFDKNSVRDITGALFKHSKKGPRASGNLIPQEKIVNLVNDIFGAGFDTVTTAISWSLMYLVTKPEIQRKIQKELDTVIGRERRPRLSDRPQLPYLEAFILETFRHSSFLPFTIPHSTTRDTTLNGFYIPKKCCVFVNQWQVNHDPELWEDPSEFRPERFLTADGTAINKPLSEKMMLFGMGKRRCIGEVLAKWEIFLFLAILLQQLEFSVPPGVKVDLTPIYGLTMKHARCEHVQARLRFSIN
Method in brief: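 Human CYP1A2 (20nM) demethylated Luciferin-ME at its Km (100uM) in 100mM KPO4. After 10 min compound preincubation, NADPH regeneration ran the reaction 60 min at room temperature. Luciferin was read by luminescence, normalized to 57 uM furafylline.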

[3] = NFAT Signaling Pathway (AID 444; active = well fitted curve in either direction with a large enough effect, not every such curve was filed as active;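 note: carbachol stimulus at about its EC50 of 1 µM final; % is set by controls: 0 for no effect and ±100 for the full control effect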); details: Jurkat NFAT-bla M1, carbachol, beta-lactamase ratio, 5 h; at 7.69 µM (top of the series) unless noted
Method in brief: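 Read-out: CCF4 FRET ratio (460 nm/530 nm) after 1 h RT dye loading, used for %activity and AC50 from titration series. Cells: Jurkat NFAT-β-lactamase/M1 line, treated with compound plus 1 uM carbachol for 5 h, 37 °C.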

[4] = Stat Signaling Pathway (AID 446; active = well fitted curve in either direction with a large enough effect, not every such curve was filed as active;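 note: ME-180 cervical cancer cells given 40 pM IL-6 alongside compound; SIE-controlled beta-lactamase reporter measured as 460/530 nm FRET emission ratio; % is set by controls: 0 for no effect and ±100 for the full control effect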); details: ME-180 SIE beta-lactamase reporter, IL-6 stimulated, 5 h; at 7.69 µM (top of the series) unless noted
Method in brief: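 ME-180 SIE-bla cells; overnight plating; cpd + IL-6 40 pM, 5 h, 37 C; LiveBLAzer 2.5 h RT; 460/530 nm emission ratio. Normalized to 300 pM IL-6 and 125 nM JAK inhibitor controls.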

[5] = target: Glucocorticoid receptor (Homo sapiens) (UniProt P04150); test: GR-GFP Redistribution (AID 450;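 active = compounds whose dose series gives a full or clear partial fitted curve of increased nuclear translocation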; note: potency is the fitted concentration of half-maximal effect); details: U2OS GR-GFP nuclear translocation, laser cytometry, 2 h
Glucocorticoid receptor (Homo sapiens), sequence (P04150 whole entry, looked up, the tested form may be a part): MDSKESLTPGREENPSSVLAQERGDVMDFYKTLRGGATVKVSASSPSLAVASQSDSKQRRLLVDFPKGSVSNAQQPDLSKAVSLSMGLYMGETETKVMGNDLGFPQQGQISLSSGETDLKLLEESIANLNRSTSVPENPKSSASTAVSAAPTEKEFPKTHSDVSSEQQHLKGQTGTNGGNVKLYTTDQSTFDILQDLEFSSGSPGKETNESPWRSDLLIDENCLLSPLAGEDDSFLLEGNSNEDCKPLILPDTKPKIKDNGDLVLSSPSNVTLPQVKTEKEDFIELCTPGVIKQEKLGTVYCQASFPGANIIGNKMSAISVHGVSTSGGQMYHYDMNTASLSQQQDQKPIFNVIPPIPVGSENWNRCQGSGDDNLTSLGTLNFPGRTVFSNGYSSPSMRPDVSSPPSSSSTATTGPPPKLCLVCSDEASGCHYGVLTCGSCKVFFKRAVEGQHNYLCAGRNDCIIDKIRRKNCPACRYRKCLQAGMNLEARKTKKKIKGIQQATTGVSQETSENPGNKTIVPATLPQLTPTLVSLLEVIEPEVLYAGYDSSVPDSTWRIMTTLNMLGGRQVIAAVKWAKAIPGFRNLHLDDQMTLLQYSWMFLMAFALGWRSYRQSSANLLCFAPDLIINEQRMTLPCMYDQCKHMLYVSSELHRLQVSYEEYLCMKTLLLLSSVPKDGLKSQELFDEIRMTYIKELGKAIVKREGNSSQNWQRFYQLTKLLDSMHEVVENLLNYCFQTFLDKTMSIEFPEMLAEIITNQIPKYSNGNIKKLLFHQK

[6] = target: Glucocorticoid receptor (Homo sapiens) (UniProt P04150); test: GR-EFC Redistribution (AID 451; calls by dose curve; note: potency is the fitted concentration of half-maximal effect); details: CHO-K1 GR-EFC translocation, beta-gal luminescence, 2 h
Method in brief: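 Translocation of GR-ED fusion to nuclear EA restores b-gal, read by luminescence after 1 h room-temperature detection. Engineered CHO-K1 biosensor cells, 1,000/well, exposed 2 h at 37 C to titrations up to 46 uM final.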

[7] = target: Mitogen-activated protein kinase 10 (Mus musculus) (UniProt Q61831); test: JNK3 AlphaScreen Assay (AID 530; active = well fitted curve in either direction with a large enough effect, not every such curve was filed as active;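 note: kinase came from lysate of stimulated human HepG2 cells; signal reports phosphorylation of biotinylated GST-cJun 1-79 at Ser73 with 10 µM ATP; % is set by controls: 0 for no effect and ±100 for the full control effect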); details: JNK3 lysate, c-Jun phosphorylation; series mostly up to 57.1 µM
Method in brief: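 Room-temperature AlphaScreen kinase assay; pre-activated HepG2 lysate as JNK3 source, biotin-GST-cJun(1-79) substrate, 10 uM ATP, compound 15 min preincubation.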

[8] = target: Cytochrome P450 3A4 (Homo sapiens) (UniProt P08684); test: qHTS Assay for Inhibitors and Substrates of Cytochrome P450 3A4 (AID 884); details: recombinant CYP3A4, Luciferin-PPXE luminescence; series mostly up to 57.1 µM; note: potency is the fitted concentration of half-maximal effect; nearly all actives have a fitted effect of over 50% in size
Cytochrome P450 3A4 (Homo sapiens), sequence (P08684 whole entry, looked up): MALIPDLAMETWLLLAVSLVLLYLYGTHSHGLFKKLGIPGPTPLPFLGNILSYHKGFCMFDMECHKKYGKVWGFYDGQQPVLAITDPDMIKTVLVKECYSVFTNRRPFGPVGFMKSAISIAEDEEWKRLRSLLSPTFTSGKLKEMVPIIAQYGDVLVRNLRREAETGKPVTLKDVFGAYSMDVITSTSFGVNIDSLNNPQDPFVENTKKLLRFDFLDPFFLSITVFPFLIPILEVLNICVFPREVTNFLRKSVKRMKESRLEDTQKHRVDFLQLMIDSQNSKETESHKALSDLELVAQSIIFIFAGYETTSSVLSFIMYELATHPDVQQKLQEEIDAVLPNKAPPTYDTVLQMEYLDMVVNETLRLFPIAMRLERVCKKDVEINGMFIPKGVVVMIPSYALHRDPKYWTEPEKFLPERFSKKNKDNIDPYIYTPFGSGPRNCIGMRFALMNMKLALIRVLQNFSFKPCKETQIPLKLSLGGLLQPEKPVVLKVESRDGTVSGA
Method in brief: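 20 nM human CYP3A4 with 25 uM Luciferin-PPXE (at KM) in 200 mM KPO4, preincubated 10 min with compound; NADPH regeneration started a 60 min RT reaction. Luciferin detected by luminescence, normalized to 57 uM ketoconazole as full inhibition.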

[9] = target: Cytochrome P450 3A4 (Homo sapiens) (UniProt P08684); test: qHTS Assay for Activators of Cytochrome P450 3A4 (AID 885); details: recombinant CYP3A4, Luciferin-PPXE luminescence, 60 min; series mostly up to 57.1 µM; note: nearly all actives have a fitted effect of over 65% in size
Method in brief: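 20nM CYP3A4 + 25uM Luciferin-PPXE (=KM), 200mM KPO4; cpd 10 min RT; NADPH regen, 60 min RT; stop w/ detection buffer, 20 min; luminescence. Normalized to 57 uM ketoconazole.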

[10] = target: Cytochrome P450 2C19 (Homo sapiens) (UniProt P33261); test: qHTS Assay for Inhibitors and Substrates of Cytochrome P450 2C19 (AID 899); details: recombinant CYP2C19, luciferin-H EGE luminescence; series mostly up to 57.1 µM; note: potency is the fitted concentration of half-maximal effect; nearly all actives have a fitted effect of over 60% in size
Cytochrome P450 2C19 (Homo sapiens), sequence (P33261 whole entry, looked up): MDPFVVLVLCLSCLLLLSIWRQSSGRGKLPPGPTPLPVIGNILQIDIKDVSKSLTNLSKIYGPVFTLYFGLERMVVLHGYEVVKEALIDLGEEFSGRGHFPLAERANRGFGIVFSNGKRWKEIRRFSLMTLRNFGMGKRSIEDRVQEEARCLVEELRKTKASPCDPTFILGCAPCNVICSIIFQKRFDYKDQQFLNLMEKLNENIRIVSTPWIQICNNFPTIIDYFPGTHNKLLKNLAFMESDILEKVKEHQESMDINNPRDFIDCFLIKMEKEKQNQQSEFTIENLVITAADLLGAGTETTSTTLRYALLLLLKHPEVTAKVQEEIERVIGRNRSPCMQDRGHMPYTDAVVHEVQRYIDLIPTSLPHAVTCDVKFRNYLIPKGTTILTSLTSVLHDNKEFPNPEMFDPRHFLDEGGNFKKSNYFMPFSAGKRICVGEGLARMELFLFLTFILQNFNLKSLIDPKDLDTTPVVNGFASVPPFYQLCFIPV
Method in brief: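 Luminescence readout of luciferin formed from 10uM Luciferin-H EGE (KM level) by 5 nM CYP2C19 in 50mM KPO4. 60 min NADPH-driven reaction at 37C after 10 min compound preincubation; data scaled to 57uM ketoconazole inhibition.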

[11] = target: Dual specificity protein kinase CLK4 (Homo sapiens) (UniProt Q9HAZ1); test: qHTS Assay for Inhibitors of CDC-like Kinase 4 (ADP-FP Assay) (AID 1795); details: Transcreener ADP fluorescence polarization; series mostly up to 50 µM;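 note: recombinant human CLK4 phosphorylating RS repeat peptide at 1 µM ATP; % is set by controls: 0 for no effect and ±100 for the full control effect; nearly all actives have a fitted effect of over 60% in size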
Dual specificity protein kinase CLK4 (Homo sapiens), sequence (Q9HAZ1 whole entry, looked up): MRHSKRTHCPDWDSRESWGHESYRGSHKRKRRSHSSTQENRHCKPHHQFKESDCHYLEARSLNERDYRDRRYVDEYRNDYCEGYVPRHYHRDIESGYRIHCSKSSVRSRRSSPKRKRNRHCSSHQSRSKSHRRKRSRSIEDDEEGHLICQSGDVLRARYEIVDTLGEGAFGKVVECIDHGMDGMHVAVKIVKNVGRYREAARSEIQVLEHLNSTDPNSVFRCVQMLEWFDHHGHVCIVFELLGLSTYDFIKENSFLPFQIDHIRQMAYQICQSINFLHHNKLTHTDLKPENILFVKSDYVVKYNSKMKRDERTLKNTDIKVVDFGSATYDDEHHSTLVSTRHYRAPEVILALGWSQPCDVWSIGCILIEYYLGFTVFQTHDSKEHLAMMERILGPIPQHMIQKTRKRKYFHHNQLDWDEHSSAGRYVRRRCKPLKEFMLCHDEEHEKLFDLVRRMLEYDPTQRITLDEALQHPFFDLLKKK
Method in brief: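 FP readout: Orange Transcreener ADP2 tracer (4 nM) plus ADP antibody, read after 30 min at room temperature. Kinase step: 6.25 nM Clk4, 100 uM RS peptide, 1 uM ATP, pH 7.5, 1 h.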

[12] = target: Ubiquitin carboxyl-terminal hydrolase 1 (Homo sapiens) (UniProt O94782); test: Inhibitors of USP1/UAF1: Pilot qHTS (AID 504865); details: purified USP1/UAF1, Ub-rhodamine cleavage fluorescence; series mostly up to 54.9 µM; note: nearly all actives have a fitted effect of over 35% in size; note: potency is the fitted concentration of half-maximal effect
Ubiquitin carboxyl-terminal hydrolase 1 (Homo sapiens), sequence (O94782 whole entry, looked up): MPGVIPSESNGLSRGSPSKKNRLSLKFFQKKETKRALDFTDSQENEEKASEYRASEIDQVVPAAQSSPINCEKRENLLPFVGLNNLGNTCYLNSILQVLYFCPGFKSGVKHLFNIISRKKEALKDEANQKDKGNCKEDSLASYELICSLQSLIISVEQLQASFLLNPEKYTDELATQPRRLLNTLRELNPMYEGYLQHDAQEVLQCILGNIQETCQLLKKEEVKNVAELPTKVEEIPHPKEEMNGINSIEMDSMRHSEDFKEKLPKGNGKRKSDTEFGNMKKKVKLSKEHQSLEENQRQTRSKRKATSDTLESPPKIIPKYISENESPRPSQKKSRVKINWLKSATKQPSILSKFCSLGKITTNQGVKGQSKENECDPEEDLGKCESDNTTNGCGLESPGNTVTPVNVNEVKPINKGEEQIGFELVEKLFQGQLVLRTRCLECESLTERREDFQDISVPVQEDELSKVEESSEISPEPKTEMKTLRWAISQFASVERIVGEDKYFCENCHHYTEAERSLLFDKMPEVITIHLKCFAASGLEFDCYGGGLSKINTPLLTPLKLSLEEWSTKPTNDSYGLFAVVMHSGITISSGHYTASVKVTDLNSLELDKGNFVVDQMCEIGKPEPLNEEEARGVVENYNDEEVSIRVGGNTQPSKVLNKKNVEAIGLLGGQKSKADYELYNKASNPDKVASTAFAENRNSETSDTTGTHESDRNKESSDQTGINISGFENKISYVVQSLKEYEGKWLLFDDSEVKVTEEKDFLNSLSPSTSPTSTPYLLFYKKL
Method in brief: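 1nM USP1/UAF1 + cpd, 15 min RT; start w/ Ub-Rho 150nM final; kinetic FL 480/540 nm, 6 reads q60 s. Buffer 50mM HEPES pH 7.8, 0.5mM EDTA, 1mM TCEP, 0.01% Tween-20, 0.1 mg/ml BSA.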

[13] = Primary qHTS for small molecule stabilizers of the endoplasmic reticulum resident proteome: Secreted ER Calcium Modulated Protein (SERCaMP) assay (AID 1508630); details: SH-SY5Y GLuc-SERCaMP (Gaussia luciferase released on ER calcium loss) secretion, thapsigargin, luminescence; series mostly up to 38.4 µM; note: % is set by controls: 0 for no effect and ±100 for the full control effect
Method in brief: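 GLuc-SERCaMP-expressing SH-SY5Y cells, pretreated 16 h with compound, are challenged with thapsigargin to empty ER calcium stores; after 4 h, coelenterazine is added directly to the medium and luminescence is imaged.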

[14] = target: Lysosomal acid glucosylceramidase (Homo sapiens) (UniProt P04062); test: Glucocerebrosidase-p2 (AID 348; in the data active = potency below about 10 µM; note: potency is the fitted concentration of half-maximal effect); details: purified GBA, blue fluorogenic substrate, 40 min
Lysosomal acid glucosylceramidase (Homo sapiens), sequence (P04062 whole entry, looked up): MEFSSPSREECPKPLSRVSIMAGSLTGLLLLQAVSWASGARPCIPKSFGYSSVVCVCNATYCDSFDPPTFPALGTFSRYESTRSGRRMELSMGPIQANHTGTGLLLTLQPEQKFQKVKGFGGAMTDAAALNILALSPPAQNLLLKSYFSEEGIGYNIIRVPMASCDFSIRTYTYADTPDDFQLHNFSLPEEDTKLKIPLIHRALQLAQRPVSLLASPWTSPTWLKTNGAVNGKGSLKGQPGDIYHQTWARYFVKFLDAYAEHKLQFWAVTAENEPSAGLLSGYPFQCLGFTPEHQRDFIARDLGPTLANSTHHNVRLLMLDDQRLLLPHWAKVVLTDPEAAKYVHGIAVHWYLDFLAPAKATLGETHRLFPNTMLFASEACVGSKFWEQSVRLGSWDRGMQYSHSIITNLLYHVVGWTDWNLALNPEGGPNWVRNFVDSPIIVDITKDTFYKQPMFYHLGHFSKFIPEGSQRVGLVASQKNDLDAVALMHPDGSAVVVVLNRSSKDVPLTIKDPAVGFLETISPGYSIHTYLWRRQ
Method in brief: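 Compounds titrated from 0.6 nM upwards against 0.2 nM enzyme in pH 5.9 citric acid/KH2PO4, taurocholate, tween-20; blue fluorogenic substrate 80 uM, 40 min room temperature, stopped and read Ex 365/Em 440 for AC50.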

[15] = Confirmation and Secondary Assay for Modulators of Hemoglobin Beta Chain Splicing at IVS2 654 locus (AID 910); details: HeLa EGFP-654 splicing reporter, GFP fluorescence, 48 h; series mostly up to 38.3 µM;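 note: HeLa cells stably carrying EGFP split by mutant beta-globin IVS2-654 intron; per-well total GFP intensity by laser scanning cytometry after 2-day treatment; % of control where 0% means no effect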
Method in brief: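 Readout: per-well total peak green fluorescence (488 nm ex, 500–520 nm em) from objects 5–250 µm, reflecting correct splicing of an EGFP-654 reporter. Compounds were applied for 2 days at 37 °C to overnight-plated HeLa EGFP-654 cells; controls were DMSO and 500 nM IVS2-654 PNA.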

[16] = qHTS Assay for Identification of Small Molecule Agonists for Hypoxia Response Element Signaling Pathway (AID 914; active = well fitted activation curve with a large enough effect in the signal ratio, with a control signal flat, not every such curve was filed as active; the % refers to the signal ratio; note: % of control where 0% means no effect); details: ME-180 (cervical carcinoma) HRE-bla reporter, beta-lactamase ratio, CoCl2, 17 h; activation: active compounds read high
Method in brief: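 Read-out: CCF4 FRET ratio of 460nm to 530nm emission (excitation 405nm) after 2.5 hours at room temperature, taken from HRE-bla ME-180 cells that had been exposed to compound and EC50 CoCl2 for 17 hours.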

[17] = Confirmation and Secondary Assay for Modulators of Hemoglobin Beta Chain Splicing at IVS2 705 locus (AID 930); details: HeLa EGFP-705 splicing reporter, GFP fluorescence, 48 h; series mostly up to 38.3 µM;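 note: HeLa cells stably expressing the EGFP-705 splicing reporter; GFP fluorescence per well restored by corrected splicing of the IVS2-705 intron in EGFP; % of control where 0% means no effect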
Method in brief: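 HeLa EGFP-705 reporter; 500 cells/well, o/n 37C 5% CO2; cpd 2 d; 488 ex/500-520 em laser scan; total peak GFP intensity/well. Ref: 500 nM […] antisense PNA.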

[18] = target: 3',5'-cyclic-AMP phosphodiesterase 4B (Homo sapiens) (UniProt Q07343); test: qHTS Assay for Inhibitors of PDE-IV (AID 607; active = well fitted activation curve with a large enough effect in the main read-out, with a control signal flat, not every such curve was filed as active; note: % of control where 0% means no effect); details: HEK293 ACTOne CNG channel cells, membrane potential fluorescence; series mostly up to 22.9 µM
3',5'-cyclic-AMP phosphodiesterase 4B (Homo sapiens), sequence (Q07343 whole entry, looked up): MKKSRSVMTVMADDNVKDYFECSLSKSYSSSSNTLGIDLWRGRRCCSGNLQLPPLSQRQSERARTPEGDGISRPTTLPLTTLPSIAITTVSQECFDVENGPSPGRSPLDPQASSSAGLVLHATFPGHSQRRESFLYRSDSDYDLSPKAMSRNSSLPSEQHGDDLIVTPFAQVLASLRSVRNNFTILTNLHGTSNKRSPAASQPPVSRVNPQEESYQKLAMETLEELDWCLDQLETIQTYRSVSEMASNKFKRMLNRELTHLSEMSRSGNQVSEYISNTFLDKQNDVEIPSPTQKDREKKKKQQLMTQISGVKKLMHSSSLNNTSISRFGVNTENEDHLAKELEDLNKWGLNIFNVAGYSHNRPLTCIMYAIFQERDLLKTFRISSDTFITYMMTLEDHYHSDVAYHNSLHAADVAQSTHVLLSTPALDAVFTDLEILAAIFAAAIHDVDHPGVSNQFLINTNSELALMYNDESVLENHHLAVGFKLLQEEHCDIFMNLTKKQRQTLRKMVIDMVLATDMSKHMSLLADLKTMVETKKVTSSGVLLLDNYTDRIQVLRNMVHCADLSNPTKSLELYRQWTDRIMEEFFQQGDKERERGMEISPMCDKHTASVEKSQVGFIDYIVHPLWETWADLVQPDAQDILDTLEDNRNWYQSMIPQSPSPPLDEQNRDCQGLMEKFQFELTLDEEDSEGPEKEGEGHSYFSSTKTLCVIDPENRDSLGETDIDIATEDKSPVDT
Method in brief: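 ACTOne HEK293 cells carry a modified cAMP-gated CNG channel and express endogenous PDE4; plated 1000 cells/well, compounds up to 22.9 uM final. Membrane-potential dye fluorescence (ex 535/em 590) was read; parental cells received 10 uM forskolin + 100 uM RO 20-1724.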

COc1ccccc1-c1cncnc1NCc1cccs1
active: Potency [2] 3160 nM | Potency [8] 398 nM | Potency [10] 2 µM
inactive: activity change, negative = inhibition [1] 0.247% | activity change, negative = inhibition [3] -3.21% | activity, negative = inhibition [4] -6.68% | Potency [5] > 46 µM | Potency [6] > 46 µM | Potency [7] | Potency [9] | Potency [11] | Potency [12] | outcome [13]

N#Cc1cccc(-c2nc(NCc3ccccc3)c3ccccc3n2)c1
inactive: Potency [14] > 11.4 µM | activity change, negative = inhibition [1] -14.6% | activity change, negative = inhibition [3] -13.5% | activity, negative = inhibition [4] -8.06% | Potency [5] > 46 µM | Potency [6] > 46 µM | Potency [7] | Potency [9] | outcome [13]
active: Potency [2] 398 nM | Potency [10] 6.31 µM | Potency [12] 15.8 µM

COc1cccc(-c2nc(NCc3cnc(C)cn3)c3ccccc3n2)c1
inactive: Potency [14] > 11.4 µM | activity change, negative = inhibition [1] -17.2% | activity change, negative = inhibition [3] 20.9% | activity, negative = inhibition [4] -10.4% | Potency [5] > 46 µM | Potency [6] > 46 µM | Potency [7] | Potency [9] | Potency [15] | activation [16] 6.27% | outcome [17] | Potency [12] | outcome [13]
active: Potency [2] 398 nM

Cc1noc(C)c1-c1cncnc1NC1CC1
inactive: Potency [14] > 11.4 µM | activity change, negative = inhibition [1] 12.1% | Potency [2] | activity change, negative = inhibition [3] 0.874% | activity, negative = inhibition [4] -18.4% | Potency [5] > 46 µM | Potency [6] > 46 µM | Potency [7] | Potency [18] | Potency [9] | Potency [15] | outcome [17] | Potency [12] | outcome [13]

c1ccc2c(NC3CC3)nc(-c3ccoc3)nc2c1
inactive: activity change, negative = inhibition [1] 14.4% | activity change, negative = inhibition [3] -16.4% | activity, negative = inhibition [4] -5.96% | Potency [5] > 46 µM | Potency [6] > 46 µM | Potency [7] | Potency [9] | Potency [12] | outcome [13]
active: Potency [14] 3.8 µM | Potency [2] 316 nM | Potency [8] 3980 nM

CN(C)C(=O)c1ccc(-c2cncnc2NCCN2CCOCC2)cc1
inactive: Potency [14] > 11.4 µM | activity change, negative = inhibition [1] -0.958% | Potency [2] | activity change, negative = inhibition [3] -6.2% | activity, negative = inhibition [4] 0.853% | Potency [5] > 46 µM | Potency [6] > 46 µM | Potency [7] | Potency [18] | Potency [9] | Potency [15] | outcome [17] | Potency [12] | outcome [13]
